Out of some 2,300 compounds screened, fewer than 10 were called active. The list is a sample of the results. A number with no mark means an inactive call.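 How the source made its calls: active means yellow fluorescent protein signal ratio exceeding the buffer control mean by over 5 SD of those controls; inactive means the rest.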
Assay: nonspecific effects on YFP-HEK293 ionomycin response – cell-based, parental YFP-HEK293, YFP quench, counter-screen for TMEM16A inhibitor project (AID 652233);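 further: ratio is mean of duplicate wells from kinetic YFP trace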
Settings: parental YFP-HEK293, iodide YFP quench, at 10 µM

| SMILES | YFP ratio F(max-min)/F0 |
| --- | --- |
| O=C(Nc1ccccc1)c1ccccc1NC(=O)C(F)(F)F | -0.833 |
| Cn1c(CN2CCOCC2)nc2cc(NC(=O)c3ccc(Cl)cc3)ccc21 | -0.87 |
| Cc1ccc(C(=O)O)cc1-c1ccc(/C=C2\SC(=O)N(CC(=O)Nc3ccc4c(c3)OCO4)C2=O)o1 | -1.05 |
| CCc1cc2c(N3CCN(c4nnc(CC)s4)CC3)ncnc2s1 | -1.01 |
| Cc1ccc(-c2csc(-c3c[nH]c4ccccc34)n2)cc1 | -0.919 |
| CN(Cc1cccnc1)C(=O)c1cc(COc2ccc3ncccc3c2)on1 | -0.909 |
| CCOC(=O)C1CCN(c2ncnc3c2oc2ccc(Br)cc23)CC1 | -1.19 |
| O=C1NC(=O)C2C1C(c1ccc([N+](=O)[O-])cc1)=NN2Cc1ccccc1 (stereo not drawn) | -1.22 |
| Cc1ccc2c(c1)N(CC(=O)N1CCCc3ccccc31)C(=O)C(C)O2 (stereo not drawn) | -1.08 |
| O=S1(=O)CCN(Cc2ccccc2Cl)CC1 | -0.979 |
| N#Cc1nc(N)nc(N(c2ccccc2)c2ccccc2)n1 | -1.24 |
| CCCOc1ccc(Cc2c(Cl)nc(SC)nc2NC)cc1 | -1.09 |
| Cc1ccc(NC(=O)CN(C)CC(=O)Nc2cccc(F)c2)cc1[N+](=O)[O-] | -0.913 |
| CCN(CC)S(=O)(=O)c1ccc(N(C)Cc2ccc(C(F)(F)F)cc2)nc1 | -1.04 |
| CC1CCN(C(=O)c2ccc(CSc3ccc(Cl)cc3)cc2)CC1 | -0.991 |
| COc1ccc(-n2c(C)cc(C(=O)CSc3nnc(-c4cccs4)o3)c2C)cc1 | -1.16 |
| CCn1nccc1C(=O)Nc1ccc(S(=O)(=O)NC23CC4CC(CC(C4)C2)C3)cc1 | -1.03 |
| O=C(CN1CCN(C(=S)NC2CCCC2)CC1)Nc1ccc(Oc2ccccc2)cc1 | -1.09 |
| Cc1ccc(N)cc1-n1c(C)ccc1C | -1.02 |
| CN(C)c1cc[n+](Cc2ccccc2)cc1 | -1.12 |
| Cn1c(CCN2CCCCCC2)nc2cc(NC(=O)Nc3ccccc3)ccc21 | -1.1 |
| COc1cc(CC(=O)Nc2nc(-c3ccc(F)c(F)c3)cs2)cc(OC)c1OC | -1.01 |

| SMILES | YFP ratio F(max-min)/F0 |
| --- | --- |
| S=C(NCC1CCCO1)N1CCN(c2ccc(Cl)c(Cl)c2)CC1 (stereo not drawn) | -0.789 |
| O=c1cc(C(F)(F)F)[nH]c(=O)n1C1CCCCC1 | -1.23 |
| CCCc1cc(=S)n2c([nH]c3ccccc32)c1C#N | -0.888 |
| Cc1ccc(NC(=O)C(C)c2cccc(C(=O)c3ccccc3)c2)cc1 (stereo not drawn) | -1.26 |
| Cc1nc(CNS(=O)(=O)c2ccc(Oc3ccccc3)cc2)cs1 | -1.1 |
| C=CCSc1nsc(NC(=O)Nc2cccc(C(C)=O)c2)n1 | -1.12 |
| O=C(O)c1ccc(NC(=O)C2CCCCC2)cc1 | -1.22 |
| Fc1ccc2[nH]c3c(N4CCSCC4)ncnc3c2c1 | -1.05 |
| CCCC(=O)Nc1ccccc1N1CCN(C(=O)c2ccccc2)CC1 | -1.02 |
| COc1ccc(-c2nc(CCNC(=O)c3ccc(Br)o3)cs2)cc1 | -1.06 |
| COc1ccc(NC(=O)C2=CC(c3ccc(OC)c(OC)c3)=NS(=O)(=O)N2C)cc1 | -1.13 |
| Cc1[nH]n(-c2cccc(Cl)c2)c(=O)c1-c1ccc(Cl)cc1 | -0.864 |
| CCOC(=O)C1=C(CN2CCc3ccccc32)NC(=O)NC1c1cccc([N+](=O)[O-])c1 (stereo not drawn) | -1.14 |
| Cc1ccc(C)c(N2CCN(C(=O)CCCCn3c(=O)[nH]c4ccccc4c3=O)CC2)c1 | -1 |
| CSc1nnc2c(n1)OC(c1ccsc1)N(C(C)=O)c1ccccc1-2 (stereo not drawn) | -1.24 |
| CC(=O)c1cc(CN2CCC(C(=O)Nc3cccc(-c4cscn4)c3)CC2)cs1 | -0.907 |
| Cc1cccc(-n2c(SCC(N)=O)nc3c(c2=O)C2(CCCCC2)Cc2ccccc2-3)c1 | -0.969 |
| COc1ccc(C(=O)NC2CCCc3c2cnn3-c2cccc(C)c2C)c(OC)n1 (stereo not drawn) | -0.94 |
| CCOC(=O)C(Sc1ncc(C#N)c(N)n1)C(C)C (stereo not drawn) | -1.02 |
| O=C(NCCc1ccc2c(c1)OCCO2)c1cc2ccccc2o1 | -0.931 |
| COc1ccc(Cl)cc1NC(=O)CCS(=O)(=O)c1cc2c(cc1C)NC(=O)CO2 | -0.855 |
